# Test results reported in PubChem BioAssay (EPA / NIEHS).
# The source made the active and inactive calls. How the source made its calls: active means hit-call score of the fitted dose curve at least 0.9, where 1 is the maximum; inactive means score below 0.9.
# Experiment: CCTE_Shafer_MEA_acute_per_network_burst_spike_number_mean: CCTE's Neural Acute Assay for Average Number of Spikes in a Network Burst, Shafer Lab (AID 2284019)
# Protocol: CCTE_Shafer_MEA_acute assay is conducted using Axion Biosystems 48 well microelectrode array (MEA) plates and Maestro recording system. Each well of the MEA plate contains a grid of 16 microelectrodes embedded in the culture surface. Electrically active cells, such as neurons, can be cultured over the electrodes, and electrical activity in these cells can be recorded extracellularly. The spontaneous firing of neurons is captured from each electrode on a microsecond timescale providing both temporally and spatially precise data. […] The CCTE_Shafer_MEA_acute assay uses primary cultures of rat cortical neurons. As these cultures mature over time, neural networks develop functional activity and form cohesive networks in which electrical activity can be highly coordinated. Baseline 40-minute recordings are made on days post-plating 13 or 15, followed by a secondary 40-minute recording after chemical exposure.CCTE_Shafer_MEA_acute_per_network_burst_spike_number_mean is a component of the CCTE_Shafer_MEA_acute assay. It measures the average number of spikes (action potential firings) in a network burst (temporally-clustered group of spikes across multiple electrodes) as the total number of spikes in a network burst divided by the number of network bursts during a recording in a microelectrode array (MEA) using Axion Biosystems Maestro 768 channel amplifier with the AxIS adaptive spike detector. The recordings before and after chemical treatment are used to calculate a percent change in the mean number of spikes in a network burst in each well.Data from the assay component CCTE_Shafer_MEA_acute_per_network_burst_spike_number_mean was analyzed into 1 assay endpoint. This assay endpoint, CCTE_Shafer_MEA_acute_per_network_burst_spike_number_mean, was analyzed in the negative analysis fitting direction relative to DMSO as the negative control and baseline of activity. Using a type of functional reporter, gain or loss-of-signal activity can be used to understand electrical activity.
# Spontaneous activity in the cortical cultures was recorded using an Axion Biosystems Maestro 768 channel amplifier and Axion Integrated Studios (AxIS) v1.8 (or later) software. The amplifier recorded from all channels simultaneously (gain = 1200 x; sampling rate = 12.5 kHz/channel): raw signals were filtered with a Butterworth band-pass filter (300-5000 Hz), which filters out slower local field potentials leaving only fast potentials, i.e., "spikes", arising from extracellular currents associated with action potentials (Pine 2006; Wheeler and Nam 2011). On-line spike detection of filtered signals was conducted with the AxIS adaptive spike detector, using a threshold of 8x the root mean squared (rms) noise on each channel. Any electrodes with rms noise levels greater than 5 uV were grounded (e.g., no data were recorded). Once grounded, an electrode was grounded for the duration of the experiment. All recordings were conducted at 37 C. Wells were deemed usable if on the day of the exposure >/= 10 electrodes were active (defined as >/= 5 spikes/min). On DIV 13 or 15, a minimum of three wells from one cortical culture preparation were treated with each compound (0.03-40 uM). Prior to recording baseline activity, each mwMEA plate was placed in the Maestro at 37 C and allowed to sit for 20 min while firing rates stabilized. Baseline activity (40 min) was recorded before the addition of each compound. An additional 40 min of spontaneous activity was recorded in the presence of each compound. Changes in network parameters relative to baseline were assessed following compound treatment.
Structure (SMILES),outcome,AC50
Cc1[nH]cnc1C[C@H]1CCc2c(C)c3ccccc3n2C1=O,inactive,
CCCN(C1CCN(C(=O)C2CCNCC2)CC1)[C@@H]1CCc2ccc(OC)cc2C1,inactive,
CC[C@H]1CC[C@H](NCc2cc3c(cc2OC)[C@H]2C[C@H]2C(=O)N3C)[C@H](c2ccccc2)N1,inactive,
COc1cccc(-c2ccc(/C=C\CN3CCCCCC3)cc2Cl)c1,,3.94 µM (active)
Cn1c(=O)c2c(ncn2C)n(C)c1=O,inactive,
CCCCCCc1ccc(O)cc1O,,6.93 µM (active)
CCOC(=O)c1ccc(C2CCC(NC[C@H](O)COc3ccc(O)c(NS(C)(=O)=O)c3)CC2)cc1 (stereo partly drawn),inactive,
O=P(OC(CCl)CCl)(OC(CCl)CCl)OC(CCl)CCl,inactive,
Cn1cnc([N+](=O)[O-])c1Sc1ncnc2nc[nH]c12,inactive,
CC(C)=CCCC(C)=CC=O,inactive,
O=C(O)CCN(C1(C(=O)NO)CCCC1)S(=O)(=O)c1ccc(Oc2ccc(F)cc2)cc1,inactive,
CCC(C)(C)C(=O)O[C@H]1C[C@@H](C)C=C2C=C[C@H](C)[C@H](CC[C@@H]3C[C@@H](O)CC(=O)O3)[C@H]21,inactive,
CCCCCCCCCCCCc1ccccc1,inactive,
CCCCC(CC)COC(=O)CCCCCCCCC(=O)OCC(CC)CCCC (stereo not drawn),inactive,
CC[C@H]1OC(=O)[C@H](C)[C@@H](O[C@H]2C[C@@](C)(OC)[C@@H](O)[C@H](C)O2)[C@H](C)[C@@H](O[C@@H]2O[C@H](C)C[C@H](N(C)C)[C@H]2O)[C@](C)(O)C[C@@H](C)C(=O)[C@H](C)[C@@H](O)[C@]1(C)O,inactive,
O=C(O)c1cc(N=Nc2ccc(S(=O)(=O)Nc3ccccn3)cc2)ccc1O,inactive,
On1ccccc1=S,inactive,
COc1ccc2sc(C(=O)Nc3nnn[nH]3)c(OC(C)C)c2c1,inactive,
